PubChem BioAssay (NCATS)
Results filed as inconclusive are left out. Calls of active or inactive are those of the source. Unless noted, calls follow the shape of the dose curve; as a rule, active = well fitted curve in the direction sought with a large enough effect; inconclusive = small, poorly fitted or top-dose-only effect, or another doubt; inactive = no such curve, though single readings can be large; an effect the other way counts as inactive or inconclusive.

Legend:
[1] = molecular target: T1, Hexokinase-4 (Homo sapiens) + Glucokinase regulatory protein (Homo sapiens) (UniProt P35557+Q14397); assay: qHTS assay for inhibitors of recombinant human GCK-GKRP interaction: ADP-Glo assay (AID 743206);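 also: plate controls were DMSO plus enzyme for no effect and no enzyme for full effect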
Summary of the method: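 Pin-transferred compounds meet a 15 nM GST-GCK/15 nM FLAG-GKRP/2 uM S6P mix (dispense concentrations). ATP is then added to 0.4 mM final with 5 mM glucose, and the reaction runs 60 min at room temperature. ADP is quantified luminescently.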

[2] = molecular target: T1, Hexokinase-4 (Homo sapiens) + Glucokinase regulatory protein (Homo sapiens); assay: qHTS assay for inhibitors of recombinant human GCK-GKRP interaction: HTRF assay (AID 743207);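 also: 0% = DMSO with GCK present and -100% = DMSO wells lacking GCK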
Summary of the method: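 GST-GCK and FLAG-GKRP (5 nM each) were combined with 2 uM S6P in pH 7.1 Hepes/MgCl2/KCl/DTT buffer, then compound and anti-FLAG XL665/anti-GST K antibodies were added. After 60 min at room temperature, HTRF 665/615 nm emission was read.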

[3] = qHTS Assay for Identifying Gametocytocidal Compounds (AID 743244);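 also: % is scaled to controls: 0 for no effect and ±100 for the full control effect; actives lower the fluorescent signal which means gametocytes are killed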; details: P. falciparum 3D7 stage III-V gametocytes, alamarBlue, 72 h; max response: hits give low values
Summary of the method: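 Fluorescence at Ex 525/Em 598 nm, recorded 24 h after alamarBlue addition, reports residual metabolic activity of 3D7 gametocytes (stages III–V) following 72 h compound exposure at 37 °C, 5% CO2.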

[4] = qHTS assay for measurement of the activity of small molecule inhibitors on Zika virus induced Caspase-3 activity in human iPSC derived neural progenitor cells (hNPCs) (AID 1224857); also: % of control where 0% means no effect; nearly all actives have a fitted effect of over 65% in size
Summary of the method: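 Zika virus (2 FFU/cell) infection of human iPSC-derived NPCs, 6 h, following 1 h compound preincubation. Read-out: Caspase-Glo 3/7 luminescence.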

[5] = qHTS assay for measurement of the activity of small molecule inhibitors on Zika virus induced Caspase-3 activity in human astrocytoma cells (AID 1224859);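 also: plate controls were ZIKV-infected untreated cells for no effect and uninfected cells for full effect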
Summary of the method: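 Caspase activation in ZIKV-infected SNB-19 cells (2 FFU/cell, 6 h) measured by Caspase-Glo 3/7 luminescence after 30 min RT; compound pre-incubated 1 h; normalised to uninfected and infected controls.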

[6] = Natriuretic polypeptide receptor (hNpr1) antagonism - Pilot counterscreen GloSensor control cell line (AID 1347045; calls by dose curve; also: series mostly up to about 38 µM; % is scaled to controls: 0 for no effect and ±100 for the full control effect)
Summary of the method: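 Control counterscreen: luciferase cGMP-biosensor HEK293 cells (no Npr1) received compound for 30 min at room temperature after GloSensor substrate loading. Luminescence was measured before and 20 min after soluble guanylyl cyclase activation by 50 uM nitroprusside.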

[7] = molecular target: Atrial natriuretic peptide receptor 1 (Homo sapiens) (UniProt P16066); assay: Natriuretic polypeptide receptor (hNpr1) antagonism - Pilot screen (AID 1347049; calls by dose curve;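 also: agonist-evoked cGMP luminescence read 20 min after hNppA addition; series mostly up to about 58 µM; % is scaled to controls: 0 for no effect and ±100 for the full control effect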)
Summary of the method: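 cGMP-sensor HEK293/hNpr1 cells, 1500/well, plated overnight at 37C. 2% GloSensor reagent, 2 h RT. Compound (23 nL pin transfer) 30 min RT, baseline luminescence pre-read. 0.1 nM hNppA, 20 min RT, post-read.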

[8] = molecular target: Atrial natriuretic peptide receptor 2 (Homo sapiens) (UniProt P20594); assay: Natriuretic polypeptide receptor (hNpr2) antagonism - Pilot subtype selectivity assay (AID 1347050; calls by dose curve; also: % is scaled to controls: 0 for no effect and ±100 for the full control effect)
Summary of the method: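 Luminescence from a genetically encoded cGMP luciferase biosensor in hNpr2-expressing HEK293 cells is read before and 20 min after adding 1 nM hNppC. Test compounds, in interplate 1:5 titrations, are added 30-50 min ahead of the agonist.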

[9] = NS1 protein of Zika virus - qHTS assay to identify small molecule inhibitors in human HEK 293 cells (AID 1347053);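 also: series mostly up to about 46 µM; plate controls were infected untreated cells for no effect and uninfected cells for full effect; nearly all actives have a fitted effect of over 55% in size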
Summary of the method: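 In this cell-based screen, HEK 293 cultures received compound for one hour before Zika MR766 at MOI = 0.5. NS1 was quantified 24 hours later by TR-FRET, normalized to virus-free wells and infected wells.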

[10] = qHTS assay for cell viability of HEK293 cells (AID 743288); details: ATP luminescence (CellTiter-Glo), 18 h; max response: hits give low values; also: % is scaled to controls: 0 for no effect and ±100 for the full control effect; nearly all actives have a fitted effect of over 50% in size
Summary of the method: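 After 18 h compound exposure at 37 C, parental HEK293 cells (2,000/well) are lysed with CellTiter-Glo and luminescence is read following 30 min at room temperature.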

[11] = qHTS assay for cell viability of the p53RE-bla HCT-116 cell line (AID 743292); also: % is scaled to controls: 0 for no effect and ±100 for the full control effect; nearly all actives have a fitted effect of over 55% in size
Summary of the method: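 In this qHTS counter-screen, metabolically competent p53RE-bla HCT-116 cells were counted via their ATP content. Compounds were applied for 16 h at 37 C and luciferase-coupled luminescence was measured.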

T1 sequence (P35557 whole entry, looked up): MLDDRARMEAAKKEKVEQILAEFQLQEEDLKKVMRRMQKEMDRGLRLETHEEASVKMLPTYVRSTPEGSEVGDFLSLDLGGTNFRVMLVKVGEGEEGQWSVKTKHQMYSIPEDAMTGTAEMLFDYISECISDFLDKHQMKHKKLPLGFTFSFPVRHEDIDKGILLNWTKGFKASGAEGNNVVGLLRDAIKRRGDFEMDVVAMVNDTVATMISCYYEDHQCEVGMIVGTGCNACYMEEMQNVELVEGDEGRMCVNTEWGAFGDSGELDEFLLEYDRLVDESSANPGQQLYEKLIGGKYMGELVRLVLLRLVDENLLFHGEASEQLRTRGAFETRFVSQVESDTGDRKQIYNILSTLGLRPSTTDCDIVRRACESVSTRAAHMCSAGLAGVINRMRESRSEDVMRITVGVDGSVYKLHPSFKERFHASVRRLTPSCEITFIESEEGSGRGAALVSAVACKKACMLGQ
T1 sequence (Q14397 whole entry, looked up): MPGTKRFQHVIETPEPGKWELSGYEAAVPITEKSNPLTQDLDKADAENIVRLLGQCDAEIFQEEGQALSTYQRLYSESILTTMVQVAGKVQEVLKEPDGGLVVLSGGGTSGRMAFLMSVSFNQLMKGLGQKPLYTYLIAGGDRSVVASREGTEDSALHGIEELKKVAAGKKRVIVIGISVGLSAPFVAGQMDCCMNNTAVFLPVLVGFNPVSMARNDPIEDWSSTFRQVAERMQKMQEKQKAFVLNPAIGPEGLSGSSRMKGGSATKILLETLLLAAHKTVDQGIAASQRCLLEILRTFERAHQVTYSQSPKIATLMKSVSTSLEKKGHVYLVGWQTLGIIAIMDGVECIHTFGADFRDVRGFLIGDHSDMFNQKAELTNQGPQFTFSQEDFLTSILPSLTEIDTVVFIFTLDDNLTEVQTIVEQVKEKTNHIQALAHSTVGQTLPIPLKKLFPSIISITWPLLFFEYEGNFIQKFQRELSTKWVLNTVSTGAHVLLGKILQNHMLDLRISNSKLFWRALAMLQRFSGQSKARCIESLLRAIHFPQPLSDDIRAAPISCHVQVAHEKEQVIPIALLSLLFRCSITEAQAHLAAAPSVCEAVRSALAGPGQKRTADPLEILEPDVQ
Sequence of Atrial natriuretic peptide receptor 1 (Homo sapiens) (P16066 whole entry, looked up): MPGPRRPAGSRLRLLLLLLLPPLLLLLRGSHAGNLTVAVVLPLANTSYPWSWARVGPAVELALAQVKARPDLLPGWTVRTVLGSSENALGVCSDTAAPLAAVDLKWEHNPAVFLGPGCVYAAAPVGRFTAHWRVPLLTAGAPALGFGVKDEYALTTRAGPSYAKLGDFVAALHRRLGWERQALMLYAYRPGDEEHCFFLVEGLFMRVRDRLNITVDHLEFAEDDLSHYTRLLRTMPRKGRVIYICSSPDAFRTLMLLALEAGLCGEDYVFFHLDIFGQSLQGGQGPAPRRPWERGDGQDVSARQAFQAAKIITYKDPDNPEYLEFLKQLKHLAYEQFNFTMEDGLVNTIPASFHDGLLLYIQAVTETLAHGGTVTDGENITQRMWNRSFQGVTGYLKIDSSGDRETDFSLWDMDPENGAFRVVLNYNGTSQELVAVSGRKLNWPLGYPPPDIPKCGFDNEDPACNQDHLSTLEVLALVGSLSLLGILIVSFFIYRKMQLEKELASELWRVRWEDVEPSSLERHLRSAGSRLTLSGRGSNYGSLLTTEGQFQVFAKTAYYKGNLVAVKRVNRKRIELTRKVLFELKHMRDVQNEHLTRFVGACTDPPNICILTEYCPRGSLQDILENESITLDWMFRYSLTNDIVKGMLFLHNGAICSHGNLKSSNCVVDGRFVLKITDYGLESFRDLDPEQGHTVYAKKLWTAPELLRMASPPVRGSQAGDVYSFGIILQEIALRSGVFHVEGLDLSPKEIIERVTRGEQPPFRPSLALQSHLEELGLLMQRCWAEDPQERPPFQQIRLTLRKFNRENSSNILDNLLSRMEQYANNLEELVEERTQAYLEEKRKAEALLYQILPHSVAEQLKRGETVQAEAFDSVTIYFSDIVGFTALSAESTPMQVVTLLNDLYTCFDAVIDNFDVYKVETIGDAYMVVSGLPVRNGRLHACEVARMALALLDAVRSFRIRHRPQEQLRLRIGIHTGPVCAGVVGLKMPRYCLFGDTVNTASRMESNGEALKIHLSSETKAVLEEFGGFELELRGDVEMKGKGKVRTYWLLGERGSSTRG
Sequence of Atrial natriuretic peptide receptor 2 (Homo sapiens) (P20594 whole entry, looked up): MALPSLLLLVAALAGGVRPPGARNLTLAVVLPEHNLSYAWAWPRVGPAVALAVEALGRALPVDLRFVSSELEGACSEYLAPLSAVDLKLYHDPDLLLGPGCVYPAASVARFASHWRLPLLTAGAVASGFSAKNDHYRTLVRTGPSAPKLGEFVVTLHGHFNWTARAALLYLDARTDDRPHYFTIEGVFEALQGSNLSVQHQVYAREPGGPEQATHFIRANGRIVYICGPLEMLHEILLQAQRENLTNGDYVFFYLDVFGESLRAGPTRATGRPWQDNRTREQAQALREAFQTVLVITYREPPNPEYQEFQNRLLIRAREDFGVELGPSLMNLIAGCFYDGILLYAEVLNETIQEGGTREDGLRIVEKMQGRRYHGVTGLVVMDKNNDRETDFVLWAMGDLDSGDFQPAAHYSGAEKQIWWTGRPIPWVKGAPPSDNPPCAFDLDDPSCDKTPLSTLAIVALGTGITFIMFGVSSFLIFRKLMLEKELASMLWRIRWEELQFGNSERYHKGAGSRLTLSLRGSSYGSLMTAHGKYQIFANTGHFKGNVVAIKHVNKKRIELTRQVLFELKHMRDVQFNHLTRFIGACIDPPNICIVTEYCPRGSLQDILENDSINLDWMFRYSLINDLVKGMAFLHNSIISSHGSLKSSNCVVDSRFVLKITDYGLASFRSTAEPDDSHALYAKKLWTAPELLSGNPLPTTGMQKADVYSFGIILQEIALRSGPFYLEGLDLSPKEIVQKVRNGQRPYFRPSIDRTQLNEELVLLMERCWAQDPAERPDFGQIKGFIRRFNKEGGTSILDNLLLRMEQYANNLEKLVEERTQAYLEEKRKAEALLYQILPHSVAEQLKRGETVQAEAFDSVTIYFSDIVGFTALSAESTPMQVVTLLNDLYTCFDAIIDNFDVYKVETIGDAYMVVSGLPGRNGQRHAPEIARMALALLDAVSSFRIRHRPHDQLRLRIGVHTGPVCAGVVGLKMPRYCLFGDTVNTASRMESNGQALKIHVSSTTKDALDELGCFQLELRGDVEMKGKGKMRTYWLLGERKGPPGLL

O=C(O)CCC(=O)N1CCCC1C(=O)O (configuration not stated)
inactive: Potency [1] | Potency [2] | max response [3] -8.08% | Potency [4] | Potency [5] | Potency [6] | Potency [7] | Potency [8] | Potency [9]

NC(N)=[N+]1CCc2ccccc2C1
inactive: Potency [2] | max response [3] -3.89% | Potency [4] | Potency [5] | Potency [6] | Potency [7] | Potency [8] | Potency [9]

c1ccc2c(c1)CC(N1CCN(c3cccc4c3OCCO4)CC1)C2
inactive: Potency [1] | Potency [2] | max response [3] 9.97% | Potency [4] | Potency [5] | Potency [6] | Potency [7] | Potency [8] | Potency [9]

Clc1nccc2c1ccc1ccccc12
inactive: Potency [1] | Potency [2] | max response [3] 7.1% | Potency [4] | Potency [5] | Potency [6] | Potency [7] | Potency [8] | Potency [9]

COc1ccc2c(c1)CCC1C2CC[C@@]2(C)C1CC[C@@H]2NCCCCCCN1C(=O)C=CC1=O (some centres not stated)
inactive: Potency [2] | Potency [4] | Potency [5] | Potency [6] | Potency [7] | Potency [8] | Potency [9]

Cn1cc(C(=O)OCC2CCN(CCNS(C)(=O)=O)CC2)c2ccccc21
inactive: Potency [1] | Potency [2] | max response [3] 28.9% | Potency [4] | Potency [5] | Potency [6] | Potency [7] | Potency [8] | Potency [9]

CCCCCCCCCCC(C)(C)C(=O)Nc1c(OC)cc(OC)cc1OC
inactive: Potency [1] | Potency [2] | max response [3] -6% | Potency [4] | Potency [5] | Potency [6] | Potency [7] | Potency [8] | Potency [9]

CC(=O)[C@H]1CCC2C3CC=C4C[C@@H](OS(=O)(=O)O)CC[C@]4(C)C3CC[C@@]21C (some centres not stated)
inactive: Potency [1] | Potency [2] | max response [3] 21.2% | Potency [4] | Potency [5] | Potency [6] | Potency [7] | Potency [8] | Potency [9]

NCC(O)(CS(=O)(=O)O)c1ccc(Cl)cc1 (configuration not stated)
inactive: Potency [1] | Potency [2] | max response [3] -5.75% | Potency [4] | Potency [5] | Potency [6] | Potency [7] | Potency [8] | Potency [9]

O=C(O)C1CCNCC1
inactive: Potency [1] | Potency [2] | max response [3] 10.6% | Potency [4] | Potency [5] | Potency [6] | Potency [7] | Potency [8] | Potency [9]

CC1=C(/C=C/C(C)=C/C=C/C(C)=C\C(=O)O)C(C)(C)CCC1
inactive: Potency [1] | Potency [2] | max response [3] 17.8% | max response [10] 0.628% | Potency [11] | Potency [4] | Potency [5] | Potency [6] | Potency [7] | Potency [8] | Potency [9]

C=C(C)C1CC=C(C(=O)O)CC1 (configuration not stated)
inactive: Potency [1] | Potency [2] | max response [3] 19.6% | Potency [4] | Potency [5] | Potency [6] | Potency [7] | Potency [8] | Potency [9]
